Compounds without any hit were thinned out: in the full panel of roughly 83,000, 20% have a hit.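 Treatment: one concentration, 48 hours, 96-well format. Scoring: percent growth, with anything below 10 considered active.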 Unmarked numbers belong to inactive results. Active and inactive are the calls of the source.

Holding throughout (assay): NCI-60 one-dose screen, 48 h (100 = growth as untreated, 0 = no growth, -100 = all killed)
One experiment concerns NCI-H23 lung. The following applies: 10 µM unless noted.
A further experiment relates to NCI-H226 lung. The following applies: 10 µM unless noted.
In another experiment the test system is NCI-H322M lung. Particulars: 10 µM unless noted.
Another experiment concerns NCI-H460 lung. The following applies: 10 µM unless noted.
For another experiment, the system named is HOP-92 NSCLC. The following applies: 10 µM unless noted.
Another experiment has as its system A549/ATCC NSCLC. Particulars: 10 µM unless noted.
A further experiment relates to 786-0 renal. The following applies: 10 µM unless noted.
Another experiment relates to COLO 205 colon. The following applies: 10 µM unless noted.
Another experiment concerns DU-145 prostate. The following applies: 10 µM unless noted.
The test system of the next experiment is K-562 leukemia. The following applies: 10 µM unless noted.
A further experiment has as its system MALME-3M melanoma. The following applies: 10 µM unless noted.
The test system of the next experiment is MDA-MB-231 breast. Particulars: 10 µM unless noted.
The next experiment concerns RXF 393 renal. Particulars: 10 µM unless noted.
A further experiment concerns SF-268 CNS. The following applies: 10 µM unless noted.
In another experiment the test system is SF-295 CNS. The following applies: 10 µM unless noted.
For a further experiment, the system named is SF-539 CNS. Particulars: 10 µM unless noted.
For another experiment, the system named is UACC-257 melanoma. Particulars: 10 µM unless noted.
The test system of another experiment is M14 melanoma. The following applies: 10 µM unless noted.
In the next experiment the test system is NCI-H522 lung. The following applies: 10 µM.

As for `N#Cc1c(-c2ccccc2)cc(-c2ccccc2)n(CCCC(=O)O)c1=O`, the growth is 91.3% with NCI-H23 lung; 101% in the experiment with NCI-H226 lung; 95.3% in the experiment with NCI-H322M lung; 103% with NCI-H460 lung; 119% in the experiment on HOP-92 NSCLC; 92% in the experiment with A549/ATCC NSCLC. Further, the growth is 99.6% in the experiment on 786-0 renal; 109% in the experiment with COLO 205 colon; 111% in the experiment with DU-145 prostate; 94.1% in the experiment with K-562 leukemia; 96.5% in the experiment with MALME-3M melanoma; 94.9% with MDA-MB-231 breast. Also, the growth in the experiment on RXF 393 renal is 91.5%; in the experiment with SF-268 CNS, 102%; in the experiment on SF-295 CNS, 93.2%; with SF-539 CNS it was 102%; in the experiment with UACC-257 melanoma it was 96.5%; in the experiment on M14 melanoma, 96%.
For the compound `CC(C)C[C@H](NC(=O)/C=C/Cn1ccc2ccccc2c1=O)B(O)O`, the growth with NCI-H23 lung was 56.3%; in the experiment with NCI-H226 lung, -15.5% (active); with NCI-H322M lung, 85.4%; in the experiment on NCI-H460 lung it was 84.6%; with HOP-92 NSCLC, 99.7%; with A549/ATCC NSCLC, 69%. Further, the growth in the experiment on 786-0 renal was 55.1%; in the experiment with COLO 205 colon, 49.7%; with DU-145 prostate, 40.6%; in the experiment on K-562 leukemia, 35.8%; in the experiment on MALME-3M melanoma, -30% (active); in the experiment on MDA-MB-231 breast it was 35.1%. Besides, the growth is 8.46% (active) in the experiment with RXF 393 renal; 24.6% with SF-268 CNS; 26.8% in the experiment with SF-295 CNS; 15.1% in the experiment with SF-539 CNS; 43.2% in the experiment with UACC-257 melanoma; 21.1% in the experiment with M14 melanoma.
In the case of `N#CC(C#N)C(C#N)C#N`, the growth with NCI-H23 lung was 97.7%; in the experiment with NCI-H226 lung, 99.9%; with NCI-H322M lung, 103%; with HOP-92 NSCLC, 102%; in the experiment with A549/ATCC NSCLC, 79%; with 786-0 renal, 101%. For the same compound, the growth is 99.3% in the experiment on COLO 205 colon; 112% with DU-145 prostate; 105% in the experiment with K-562 leukemia; 114% in the experiment with MALME-3M melanoma; 108% in the experiment with MDA-MB-231 breast; 110% in the experiment on RXF 393 renal. The growth is 104% in the experiment with SF-268 CNS; 102% with SF-295 CNS; 105% in the experiment on SF-539 CNS; 85.7% in the experiment with UACC-257 melanoma; 99.7% in the experiment on M14 melanoma.
For `N#Cc1c(-c2ccccc2)cc(-c2ccccc2)n(CCCCCCC(=O)O)c1=O`, the growth in the experiment with NCI-H23 lung is 96.7%; with NCI-H226 lung, 93.1%; in the experiment on NCI-H322M lung, 96.5%; in the experiment with NCI-H460 lung, 102%; in the experiment on HOP-92 NSCLC it was 125%; in the experiment with A549/ATCC NSCLC it was 102%. Also, the growth in the experiment on 786-0 renal was 105%; in the experiment on COLO 205 colon, 111%; in the experiment on DU-145 prostate, 116%; in the experiment on K-562 leukemia, 94.3%; in the experiment on MALME-3M melanoma it was 94.5%; in the experiment on MDA-MB-231 breast, 94.8%. The growth in the experiment with RXF 393 renal was 92.7%; with SF-268 CNS, 97.8%; in the experiment with SF-295 CNS, 94.1%; in the experiment on SF-539 CNS it was 97.4%; in the experiment on UACC-257 melanoma, 109%; in the experiment on M14 melanoma it was 101%.
Consider `CC(=O)c1ccccc1NC(=O)C(C)(c1ccccc1)c1ccccc1`, for which the growth in the experiment with NCI-H23 lung was 82.7%; with NCI-H226 lung, 91%; in the experiment with NCI-H322M lung it was 89.3%; in the experiment with NCI-H460 lung, 106%; with HOP-92 NSCLC it was 86.4%; with NCI-H522 lung, 77.3%. The growth in the experiment on 786-0 renal is 92.5%; in the experiment on COLO 205 colon it was 114%; with K-562 leukemia, 72.5%; in the experiment with MALME-3M melanoma, 83%; in the experiment with MDA-MB-231 breast, 88.8%; in the experiment on SF-268 CNS it was 92.6%. The growth in the experiment with SF-295 CNS is 86.1%; in the experiment on SF-539 CNS, 105%; in the experiment on UACC-257 melanoma it was 85.9%; in the experiment on M14 melanoma it was 99.9%.
In the case of `O=C(C(=O)c1cc(Br)ccc1O)c1cc(Br)ccc1O`, the growth with NCI-H23 lung is 19.8%; in the experiment with NCI-H226 lung, 90.9%; in the experiment with NCI-H322M lung it was 67.6%; in the experiment on NCI-H460 lung, 39%; in the experiment with HOP-92 NSCLC it was 25.4%; in the experiment on A549/ATCC NSCLC it was 50.7%. The growth in the experiment with 786-0 renal is 61.2%; with COLO 205 colon, 100%; in the experiment on DU-145 prostate, 67.7%; in the experiment with K-562 leukemia, 42.8%; in the experiment with MALME-3M melanoma, 31.2%; with MDA-MB-231 breast it was 64.8%. The growth in the experiment with RXF 393 renal was 65.7%; in the experiment with SF-268 CNS, 38.1%; in the experiment with SF-295 CNS, 67.9%; in the experiment with SF-539 CNS, 53.2%; with UACC-257 melanoma it was 43.1%; in the experiment on M14 melanoma, 66.9%.
`CCNCCCn1c2c(c3ccc(F)cc3c1=O)C(=O)c1cc(OC)cnc1-2`: the growth in the experiment with NCI-H23 lung was -40.4% (active); in the experiment on NCI-H226 lung, -59.1% (active); with NCI-H322M lung, -3.52% (active); in the experiment with NCI-H460 lung, -27.1% (active); in the experiment on HOP-92 NSCLC, -15.5% (active); in the experiment on A549/ATCC NSCLC it was -62.6% (active). The growth was -38.4% (active) in the experiment with 786-0 renal; -32% (active) in the experiment on COLO 205 colon; -2.92% (active) with DU-145 prostate; 1.44% (active) in the experiment with K-562 leukemia; -68.7% (active) in the experiment with MALME-3M melanoma; 3.91% (active) in the experiment on MDA-MB-231 breast. In addition, the growth is -80.8% (active) in the experiment with RXF 393 renal; 1.76% (active) in the experiment on SF-268 CNS; -21% (active) in the experiment on SF-295 CNS; -25.7% (active) with SF-539 CNS; -20.4% (active) in the experiment on UACC-257 melanoma; -25.9% (active) with M14 melanoma.
In the case of `COc1cc(C2CC(C3C(=O)N(C)C(=O)N(C)C3=O)=NN2C=O)cc(OC)c1OC` (stereo unspecified), the growth in the experiment on NCI-H23 lung is 97.3%; with NCI-H226 lung, 95.8%; in the experiment on NCI-H322M lung it was 91.2%; in the experiment with NCI-H460 lung it was 99.9%; in the experiment on HOP-92 NSCLC, 105%; with A549/ATCC NSCLC it was 75.1%. In addition, the growth in the experiment on 786-0 renal was 108%; in the experiment on COLO 205 colon it was 98.7%; in the experiment with DU-145 prostate, 111%; in the experiment on K-562 leukemia, 88%; with MALME-3M melanoma it was 109%; in the experiment with MDA-MB-231 breast, 103%. The growth in the experiment with RXF 393 renal was 109%; in the experiment on SF-268 CNS, 102%; with SF-295 CNS, 98.1%; in the experiment with SF-539 CNS it was 104%; with UACC-257 melanoma, 78.3%; in the experiment on M14 melanoma it was 84%.
